From PubChem BioAssay AID485346 (Sanford-Burnham Center for Chemical Genomics, 2010)
The whole screen tested about 330,000 compounds, of which about 10,000 (3%) were called active.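 How the source made its calls: active means inhibition of at least 50% at 8 µM in the primary screen; inactive means the rest.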 For the sample, actives were picked, then their nearest neighbours and some compounds at random.

molecular target: Protein Mdm4 (Homo sapiens) + E3 ubiquitin-protein ligase Mdm2 (Homo sapiens) (UniProt O15151+Q00987); assay: disruptors of Mdm2/MdmX RING complex – cell-based, luminescence, split luciferase, SaOS-2, uHTS, primary screen (AID 485346); settings: SaOS-2 split-luciferase Mdm2/MdmX complementation, at 8 µM, active compounds read high
Sequence (O15151 whole entry, looked up): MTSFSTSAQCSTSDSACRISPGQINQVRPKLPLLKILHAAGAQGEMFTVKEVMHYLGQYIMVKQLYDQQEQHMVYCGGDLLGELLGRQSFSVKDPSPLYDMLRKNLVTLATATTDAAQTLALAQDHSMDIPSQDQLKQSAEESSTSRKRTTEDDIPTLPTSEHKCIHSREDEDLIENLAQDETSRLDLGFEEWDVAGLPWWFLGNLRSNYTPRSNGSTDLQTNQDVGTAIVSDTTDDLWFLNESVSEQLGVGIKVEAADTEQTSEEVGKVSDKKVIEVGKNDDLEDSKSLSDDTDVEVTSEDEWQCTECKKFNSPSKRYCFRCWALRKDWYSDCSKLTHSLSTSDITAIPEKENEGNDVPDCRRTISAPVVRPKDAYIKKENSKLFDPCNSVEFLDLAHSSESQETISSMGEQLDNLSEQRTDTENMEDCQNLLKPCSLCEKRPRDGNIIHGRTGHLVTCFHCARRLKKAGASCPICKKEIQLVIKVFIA
Sequence (Q00987 whole entry, looked up): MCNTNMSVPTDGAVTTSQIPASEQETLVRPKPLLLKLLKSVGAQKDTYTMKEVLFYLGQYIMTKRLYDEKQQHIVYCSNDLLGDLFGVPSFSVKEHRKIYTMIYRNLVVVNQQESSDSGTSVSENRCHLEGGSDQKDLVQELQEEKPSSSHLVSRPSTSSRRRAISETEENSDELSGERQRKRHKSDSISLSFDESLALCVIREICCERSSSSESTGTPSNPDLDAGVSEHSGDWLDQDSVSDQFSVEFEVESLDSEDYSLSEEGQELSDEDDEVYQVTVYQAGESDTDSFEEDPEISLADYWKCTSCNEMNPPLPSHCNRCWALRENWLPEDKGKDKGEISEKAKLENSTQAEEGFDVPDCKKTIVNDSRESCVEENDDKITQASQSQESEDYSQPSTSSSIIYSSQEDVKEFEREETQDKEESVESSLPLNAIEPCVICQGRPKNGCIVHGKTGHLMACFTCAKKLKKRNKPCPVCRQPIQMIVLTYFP

inhibition, active:
CCOc1cc2[nH]c(=S)n(Cc3ccc(C(=O)N4CCN(C)CC4)cc3)c(=O)c2cc1OCC 91.7%
CSc1nc(N)c(C#N)c(-c2ccccc2Cl)c1C#N 58.4%
Cc1cccc(NC(=O)c2nc(S(=O)(=O)Cc3ccccc3)ncc2Cl)c1 97.5%
CCC(C)N1C(=O)S/C(=C/c2ccc(Sc3nc4ccccc4[nH]3)o2)C1=O (stereo unspecified) 89.2%
Cc1ccccc1C(=O)N1CCN(c2ccc(NC(=O)c3cccs3)cc2)CC1 53.9%
COc1cc(SC)ccc1C(=O)Nc1nc(C)cs1 70.4%
O=C(COC(=O)/C=C/c1cn(-c2ccccc2)nc1-c1cccnc1)Nc1ccc(Cl)cc1Cl 61.3%
Cc1cc(NC(=O)/C=C/C(=O)N(c2ccccc2C)C(C(=O)NC2CCCC2)c2ccc(F)cc2)no1 (stereo unspecified) 63.1%
C=CCSc1nsc(NC(=O)Nc2cccc(C(C)=O)c2)n1 94.3%
O=C1NC(Nc2nc3ccccc3s2)(C(F)(F)F)C(=O)N1C1CCCCC1 (stereo unspecified) 66.2%
COC(=O)c1sc(-c2ccc(C(C)(C)C)cc2)cc1NC(=O)/C=C/C(=O)O 59.5%
C[C@@H](NC(=O)OC(C)(C)C)c1nnc(S(=O)(=O)Cc2ccccc2)o1 53.4%
CCOC(=O)N1CCN(C(=O)c2ccc(S(=O)(=O)c3ccc(C)cc3)c(NC(C)=O)c2)CC1 50.8%
O=C(NC(=O)c1ccccc1N1CCCCC1)Nc1ccc(Br)cc1 51.5%
O=C(N/N=C\c1cc2c(cc1Cl)OCO2)c1ccc(Br)s1 87.3%
O=C(COc1ccccc1F)Nc1nc(-c2ccccn2)cs1 72.2%
Cc1cc2oc3ccc(NCCC4CCCN4C)cc3c(=O)c2cc1C (stereo unspecified) 90%
COc1ccc(C(CCN(Cc2ccc(OC)c(OC)c2)C(=O)CCl)c2ccccc2)cc1 (stereo unspecified) 100%

inhibition, inactive:
CC(NC(=O)c1ccco1)C(=O)Nc1nc(-c2ccccn2)cs1 (stereo unspecified) 21.9%
CS(=O)(=O)c1ccc(Cl)c(NC(=O)COC(=O)c2ncc(Cl)c(Cl)c2Cl)c1 13.8%
CC(OC(=O)CNC(=O)c1ccc(Cl)c([N+](=O)[O-])c1)C(=O)NCc1ccco1 (stereo unspecified) 27.3%
COCc1cc(C)nc2sc(C(=O)NC3CCCCC3)c(N)c12 7.84%
Cc1ccc(S(=O)(=O)N2CC(O)C[C@H]2C(=O)OCC(=O)Nc2ccc(N3CCOCC3)cc2)cc1C (stereo partly specified) 31.1%
COc1cc2c(cc1OC)CN(C(C)C(=O)Nc1cccc(S(=O)(=O)N3CCOCC3)c1)CC2 (stereo unspecified) 21.6%
Cc1ccc(OCCCC(=O)Nc2ccc3c(c2)OCCO3)cc1 17%
COc1cccc(NC(=O)CSc2nnc(C3CCCCC3)n2N)c1 18.3%
O=C(COc1ccc(Cl)cc1)Nc1ccc2oc(=O)ccc2c1 -1.06%
Cc1ncn2cc(-c3ccc(Cl)cc3Cl)[nH]c(=O)c12 7.48%
COC(=O)c1cc(NC(=O)Cc2ccccc2[N+](=O)[O-])ccc1Cl -1.62%
COc1cc(N2C(=O)CC3(CCCC3)CC2=O)cc(OC)c1OC 20%
CCOc1ccccc1OCCCNCc1ccccc1 -6.93%
Cc1cccn2c(=O)c3cc(C#N)c(=O)n(CCCN4CCOCC4)c3nc12 16%
O=C(COc1ccccc1[N+](=O)[O-])N/N=C/c1ccc[nH]1 3.97%
C=CCN1CC(C)/C(=N\O)CC1C (stereo unspecified) 24.4%
CCN(C[C@H]1N[C@@](CC)(C(=O)OC)[C@H]2C(=O)N(Cc3ccccc3)C(=O)[C@@H]12)S(=O)(=O)c1ccccc1 9.24%
CCCCn1c(=S)[nH]c2cc(S(=O)(=O)N3CCCCC3)ccc21 -7.07%
CC(C)n1cnc2c(NCc3ccccc3)cc(OCC3CCN(C)CC3)cc21 22.6%
CC1CCCN(CC(O)COCc2ccccc2)C1 (stereo unspecified) 3.39%
CC(OC(=O)CCc1nc(=O)c2ccccc2n1C)C(=O)NCc1ccc2c(c1)OCO2 (stereo unspecified) -11.9%
COc1cc(/C=N/NC(=O)c2cc(-c3ccccc3C)nc3ccccc23)cc(OC)c1O -4.47%
CC(=O)c1ccc(OCCCC(=O)Nc2ccc(C)c(S(=O)(=O)N3CCOCC3)c2)cc1 13.1%
CC1CCN(C(=O)c2ccc(CSc3ccc(Cl)cc3)cc2)CC1 -14.2%
CC(=O)Nc1ccc(S(=O)(=O)N(CCc2ccccc2)CC(=O)N/N=C/c2ccc(C(=O)O)cc2)cc1 -1.72%
CSCCC(NS(=O)(=O)c1ccccc1F)C(=O)N1CC=C(c2ccccc2)CC1 (stereo unspecified) -11.8%
O=[N+]([O-])c1ccccc1/C=C/CN1CCC(O)CC1 -3.09%
O=C(CC1C(=O)NCCN1CC(c1ccccc1)c1ccccc1)NCC1CCOCC1 (stereo unspecified) 15.7%
Cc1cccc(C(=O)Nc2ccc(Oc3cnccn3)cc2)c1 -15.7%
COc1cc(C(=O)NCc2nnc(SCC(=O)c3ccc(Cl)cc3)o2)cc(OC)c1OC 6.35%
C/C(=N\NC(=S)NCc1ccccc1)c1ccc(Cl)cc1 12.3%
CCOc1cc(-c2cc(-c3ccc(OC)cc3)nc(N)c2C#N)ccc1O 14.7%
Cc1ccc(-c2csc(NC(=O)Cn3[nH]c(=O)c4ccccc4c3=O)n2)cc1 31.2%
CCOc1ccc(CCNC(=O)CSc2cc(=O)n(C)c3ccc(Cl)cc23)cc1OCC 4.16%
OCC1(Cc2ccccc2C(F)(F)F)CCN(Cc2cccc3cnccc23)CC1 -16.9%
Cc1noc(C)c1C(=O)OCC(=O)N1CCN(S(=O)(=O)c2ccc3ccccc3c2)CC1 -6.59%
C=C(C)C(=O)Nc1cccc(C2=NOC3(C2)C[C@H](C(N)=O)N(C(=O)C(c2ccccc2)c2ccccc2)C3)c1 (stereo partly specified) 16.4%
O=S1(=O)CCO[C@H]2Cc3ccccc3[C@H]2N1Cc1ccccc1 -0.566%
Cc1cc(NC(=O)/C=C/C(=O)N(CC(=O)NC2CCCC2)c2ccc(F)cc2)no1 -19.5%
O=C(Nc1ccncc1)c1ccc(Cl)c([N+](=O)[O-])c1 6.79%
COc1ccc(OCC(=O)NNC(=O)C2CCC2)cc1 4.55%
Cc1ccc(Nc2nc(N3CCOCC3)nc(N3CCOCC3)n2)cc1Cl 48.2%
C#CCOCCOCCOCCNc1nc(N2CCN(C(=O)CCCCCCCCCCNC(=O)[C@H]([C@@H](C)CC)n3cc(CCCCN=C(N)N)nn3)CC2)nc(N2CCN(C(=O)CCCCCCCCCCNC(=O)[C@H](CO)n3cc(CCCSC)nn3)CC2)n1 12.1%
CC(C)(C)OC(=O)Nc1ccc([C@@H](NC(=O)OC(C)(C)C)C(=O)OC(C)(C)C)cc1 2.33%
O=C(CNC(=O)C12CC3CC(CC(C3)C1)C2)OCC(=O)N1CCCCC1 19.2%
C=CCOC(=O)C1=C[C@H](c2ccc(Br)cc2)C[C@H](OCCCCO)O1 25.6%
O=C(O)CN(Cc1ccco1)S(=O)(=O)c1ccc(F)cc1 -22%
Cc1ccc2nc(NC(=O)C3CSC4(C)CCC(=O)N34)sc2c1 (stereo unspecified) 11.9%
O/N=C(\C[n+]1ccccc1)c1ccc(Br)cc1 17%
CN1CCN(S(=O)(=O)c2ccc(N3CCN(c4ccccc4O)CC3)c([N+](=O)[O-])c2)CC1 2.63%
COc1cccc(-c2cc3nc4c(c(N5CCC6(CC5)OCCO6)n3n2)CCCC4)c1 22.2%
COc1ccc2[nH]c3c(c2c1)CCN1C(=O)C(CC(=O)NCc2cccc(C(F)(F)F)c2)C[C@H](C(=O)N2CCOCC2)[C@@]31C (stereo partly specified) 17.2%
Cc1ccc(NC(=O)C2CC2)cc1S(=O)(=O)N1CCOCC1 -2.88%
CC(=O)NC(Cc1ccccc1)C(=O)NC1CCN(c2ncccc2[N+](=O)[O-])CC1 (stereo unspecified) 20.8%
Cc1nonc1OCCn1nnnc1N 6.95%
Cn1nnnc1-c1cc(Cl)cc(Cl)c1 16.3%
CC1CCN(C(=O)c2ccc3c(c2)NC(=O)CN3)CC1 13%
Cc1nn(CCOc2ccc(Br)cc2)c(C)c1[N+](=O)[O-] 18.2%
Cc1cccc(NC(=O)c2cccnc2Cl)n1 2.81%
CCOC(=O)c1ccc(N2C(=O)CC(N(C)Cc3ccccc3)C2=O)cc1 (stereo unspecified) -7.46%
COCCOC(=O)c1c(C)oc2cc(Br)c(OCC(N)=O)cc12 6.08%
O=C(NCC1CCN(Cc2ccccc2Cl)CC1)Nc1cccc(Cl)c1 24.2%
Cc1cccc(NC(=O)C2CCN(S(=O)(=O)c3cccc4cccnc34)CC2)c1 14%
Cc1ccc(S(=O)(=O)N2CCC(N3CCCCCC3)CC2)cc1 1.35%
COc1cccc(OCCOc2cccc(/C=N/n3cnnc3)c2)c1 -7.51%
O=C(Nc1ccnn1C1CCN(C/C=C/c2ccc(F)cc2)CC1)C1CCCC1 22.3%
C=CCn1c(SCC(=O)NC)nnc1C12CC3CC(CC(C3)C1)C2 10.2%
OCCCNC(c1ccccc1)c1ccc(O)cc1 (stereo unspecified) 4.25%
CN1CCc2ccccc2C1Cc1ccccc1NC(=O)c1sc2ccccc2c1Cl (stereo unspecified) 12.4%
COc1ccc(-c2c(C)cc3oc(=O)cc(-c4ccccc4)c3c2C)cc1OC 7.66%
CN1CCN(c2ccc(S(=O)(=O)N3CCCCC3)cc2NC(=O)Cc2ccccc2F)CC1 9.14%
CC(C(=O)Nc1ccc(O)c(C(=O)O)c1)N1C(=O)/C(=C/c2cccs2)SC1=S (stereo unspecified) 7.51%
CCN(CC)C(=O)c1nc[nH]c1C(=O)N(C)Cc1ccccc1 -2.16%
